# Source: PubChem BioAssay (National Center for Advancing Translational Sciences (NCATS))
# This excerpt belongs to a sample that is enriched for hits.
# Pf Dd2 inh – qHTS Primary assay for Inhibitors of Plasmodium falciparum Dd2 growth in vitro. P. falciparum Dd2 growth, SYBR Green, 72 h. Potency, µM (doses to about 28.9 µM), without a hit: top-dose activity, negative = inhibition, usual class: inhibitors. actives 4.3% (n = 120,000); active means well fitted inhibition curve with a large enough effect;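 further: plate controls were DMSO vehicle for no effect and reference drug for full effect; nearly all actives have a fitted effect of over 65% in size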
#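 Infected erythrocytes (Dd2, 0.3% parasitemia, 2.5% hematocrit final) are added to compound in RPMI-1640/Albumax II medium, grown 72 h at 37C in low oxygen, then lysed with saponin/Triton-X containing SYBR Green and read by fluorescence.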
# * hit, by the source's call; i = inactive; [ ] = another dose, or the depositor's remark. Potency means the concentration at half of the fitted maximal effect.
SMILES,Pf Dd2 inh
O=C1c2[nH]nc(-c3ccc(F)cc3)c2C(c2ccccc2F)N1c1ccccc1 (stereo not given),-28%
CCOC(=O)C1=C(C)N=C2SC=C(CC(=O)N3CCOCC3)N2C1c1ccccc1OC (stereo not given),i
CCOC(=O)c1ccc2c(c1)N(CC(=O)Nc1cc(F)ccc1F)C(=O)c1ccccc1S2,-26%
CCn1cc(CNC2CC(=O)N(CCc3ccccc3)C2)cn1 (stereo not given),-20%
Cc1ccc2oc(N3CCCC4(CCC(=O)N(Cc5cccnc5)C4)C3)nc2c1 (stereo not given),-8%
Cc1ccc(C2=NC3(CCN(C(=O)c4c[nH]c5ccccc45)CC3)ON2)cc1,-13%
CN1CCCCCCN(S(=O)(=O)c2ccccc2)[C@H]2CCC[C@H]2C1=O,4µM*
COc1ccc(C(=O)N2CC[C@@H]3CN(S(C)(=O)=O)[C@@H]3C2)cn1,42%
CC(=O)NC[C@@H]1C=C(C)[C@H](CC(=O)NCc2cccnc2)C[C@H]1C(C)C,40%[44.1 µM]
COc1cccc(CNC(=O)CCC2CCN(C(=O)c3ccccc3)CC2)c1,-12%
NS(=O)(=O)c1ccsc1C(=O)N1CCCC2(CCNCC2)CC1,-4%
O=C1CCN(S(=O)(=O)c2ccccc2)CCCN(C(=O)c2ccc(Cn3cncn3)o2)CCN1,-2%
COc1ccc([C@@H](NC(=O)c2scc3c2OCCO3)C2CC(O)C2)cn1 (stereo not given in full),-12%
CN(C)C(=O)c1cc2c(s1)CCC(C(=O)N1CCN(c3ccccn3)CC1)C2 (stereo not given),i
COc1cccc(OCc2nc3c(n2Cc2ccccc2)C(=O)N(Cc2ccccc2C#N)CCN3)c1,-18%
CN1CC[C@H]2COC(=O)N2c2cc(F)ccc2C1,-15%[44.1 µM]
CCC(CC)C(=O)N1CC(C(=O)NCCc2ccncc2)C2(CCOCC2)C1 (stereo not given),24%
COC(=O)C1=C(C)N=C2SC=C(CC(=O)NCCc3cccs3)N2C1c1cccc(OC)c1 (stereo not given),i
Cn1cccc1C(=O)N1CCc2nc3cc[nH]n3c(=O)c2C1,22%[5.79 µM]
COc1ccc(-c2cc(-c3cn[nH]c3)c3cncn3c2)cn1,-17%[44.1 µM]
COCCN1C(=O)[C@H]2CN(Cc3ccccc3OC(F)(F)F)C[C@H]2C1=O,50%
CCC(=O)N1CCCC(c2nc(-c3cccnn3)no2)C1 (stereo not given),12%
O=C(Cn1cccc1-c1nc(-c2ccccc2)no1)NCCCc1ccccc1,-29%
COc1cc(-c2nc3ncccn3c2Nc2ccc(C)cc2C)ccc1O,13µM*
COc1cc(CN2CCC3(CC2)[C@H](O)C[C@@H]3OCCN)cc(OC)c1,-3%
SMILES,Pf Dd2 inh
COc1cc(-c2[nH]ncc2CN2CCCCC2c2nccs2)cc(OC)c1OC (stereo not given),-22%
CCN(CC)S(=O)(=O)c1ccc(C(=O)NCCSc2c(-c3ccccc3)[nH]c3ccccc23)cc1,11µM*
COc1ccc2[nH]c3c(c2c1)CCNC31CCN(C(=O)c2c(C)noc2C)CC1,i
COc1ncccc1CN1CCC2(CC1)OC(=O)N(Cc1ccccc1C#N)C2(C)c1ccccc1 (stereo not given),4.5µM*
O=C(Nc1ccc(F)cc1)C1CC(=O)N(c2n[nH]c3cc(Br)ccc23)C1 (stereo not given),-1%
Cc1c(C)n(Cc2ccccc2)c2ccc(C(=O)NCc3ccccc3F)cc12,-11%
O=C1COCCN1c1cc(-c2ccccc2Oc2ccccc2)cn2cncc12,i
COc1ccc(C(=O)N[C@H]2CC[C@]3(C)CCC([C@H](C)C(=O)NCc4ccccc4OC)[C@H](O)[C@H]3[C@@H]2C)cc1 (stereo not given in full),i
COc1cccc([C@@H]2CN(C(=O)c3cnn(C)c3)C[C@H]2C(=O)O)c1,-5%
CC(=O)Nc1ccc(CN2CCC(c3nc4ccc(C)cc4c(=O)[nH]3)CC2)cc1,-11%
CCN(CC)C(=O)C(NC(=O)c1ccc(OC)cc1)C1CCN(C(C)=O)CC1 (stereo not given),11%
O=C([C@@H]1C[C@H](F)CN1S(=O)(=O)c1ccccc1F)N1CCCCC1,-9%
CN1C(=O)CC[C@]2(C(=O)NCc3ccc(F)c(Cl)c3)CCCC[C@@H]12,14%
CCN(CC)CC(=O)N1CCC(C(=O)Nc2ccc(-c3nc4ccccc4o3)cc2)CC1,10µM*
COc1ccc(C(=O)NC2CCN(c3cn[nH]c(=O)c3)CC2)c(OC)n1,i
CN(Cc1ccccc1)C(=O)c1ccc(CSc2nc3cccnc3n2Cc2ccccc2)cc1,10µM*
COc1ccc(CC(=O)N2CNC(=O)C23CCN(C(=O)CN)CC3)cc1,11%
OC1(c2csc(CN3CCN(c4ccccn4)CC3)n2)CCNCC1,2%[44.1 µM]
CCOc1ccc(C(=O)NCCn2ccn3nc(-c4ccc(OC)cc4)cc3c2=O)cc1,i
O=C(CCC1N=C2c3ccccc3N=C(SCc3ccc(Cl)cc3)N2C1=O)NCc1cccs1 (stereo not given),57%
Cc1ccc(S(=O)(=O)c2cn(Cc3ccccc3)c3cc(N4CCCC4)c(F)cc3c2=O)cc1,6.3µM*
O=C(c1ccoc1)N1CCC(Cc2nc(-c3ccccc3)n[nH]2)C1 (stereo not given),-16%
COc1ccc(-c2nnc3ccc(N4CCc5ccccc5CC4)nn23)nc1,i
O=C(Nc1ccc(Cl)cc1)c1cc2c(-c3ccccc3)nn(-c3ccccc3)c2s1,1.1µM*
Cc1noc(C)c1S(=O)(=O)N1CCc2nn(C)c(=O)n2CC1,-5%
SMILES,Pf Dd2 inh
O=C(COc1ccc(F)cc1)N1CCC(n2cc(-c3nc(C4CC4)no3)nn2)C1 (stereo not given),5.6µM*
Cc1ccccc1Nc1cnc2ccc(-c3cccc(CO)c3)nn12,2.5µM*
O=C(NCCc1ccccc1)C1CCCN(C2CCN(Cc3ccncc3)CC2)C1 (stereo not given),10µM*
CNC(=O)c1cccc(-c2cnc(Nc3ccc(F)c(Cl)c3)c3c2CCO3)c1,11µM*
N#Cc1ccc(CN2CCC3(CC2)OCCN(CCc2ccccc2)C3=O)cc1,-26%[44.1 µM]
COc1cccc2c1OCCCN(C(=O)CC1COCCN1)C2 (stereo not given),1%
COc1ccc(C2C(C(=O)Nc3ccc(Cl)cc3)=C(C)Nc3nc(SCc4cccc(C)c4)nn32)cc1OC (stereo not given),8%
CCOC(=O)c1cccc(NC(=O)N2CCC(CN3CCc4ccccc4C3)CC2)c1,-14%
O=C(NC[C@H]1OC[C@@H](NC2CCCC2)[C@@H]1O)Nc1ccccc1,-10%[44.1 µM]
CC(=O)N1CCN(c2nc3c(s2)CC(C(=O)NCc2ccccc2C)CC3)CC1 (stereo not given),i
Cc1cnc(CC2CCN(C(=O)CCc3c[nH]c4ccccc34)C2)n1CC1CC1 (stereo not given),i
O=C(NC1CCN(Cc2ccccc2)CC1)c1cc2c(s1)CN(C1CCCC1)C2,7.1µM*
CC1=C[C@@H](CO)[C@H](C(C)C)C[C@H]1CC(=O)NCc1cccnc1,3%[44.1 µM]
